From PubChem BioAssay
The list is not random: actives were taken first. Their share in the collection is about 5%.
AI-2 QS modul: modulators of Vibrio harveyi AI-2 quorum sensing system. 0.4% of 300,000 active. activity change, % at 7.5 µM. Vibrio harveyi JMH597 AI-2 luminescence/OD600 ratio, 9 h; active compounds read low; strain lacks LuxN and CqsS sensors; 0 = neutral-control median; in the data active means activity change below about -75%, passing the limit was not always enough;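 further: luminescence divided by OD600 gain over 9 h not by final OD600 alone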
PREPL inhibitor: human PREPL enzyme inhibition | Q4J6C6 | recombinant PREPL, fluorescence polarization activity-based probe | inhibition, % at 5.96 µM | 0.68% of 320,000 active
CHT PAM: allosterically activates the human high affinity choline transporter. CHT-expressing cells, membrane potential dye, choline EC20; active compounds read high; LV-AA mutant CHT in HEK293 cells. 0.49% of 310,000 active. Q9GZV3. AID 488977. B-score at 10 µM;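 active means initial fluorescence not abnormally high and integrated response B-score, plate-corrected, over 3 SD above library mean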
ALR H2O2 inh: blocks human ALR sulfhydryl oxidase activity. purified ALR, DTT oxidation, H2O2 HRP-luminol luminescence. inhibition, % (concentration not given with the values). 3.8% of 290,000 active. AID 485317;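 active means mean replicate inhibition above about 79%, with every replicate also reaching it, limit read from the data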
CHT inh: inhibitors of human choline transporter CHT | Q9GZV3 | CHT-expressing cells, membrane potential dye, choline response; active compounds read low | B-score at 10 µM | 0.86% of 310,000 active | AID 488975;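 active means B-score over 3 SD under the library average, and starting fluorescence ratio not unusually high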;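 further: choline stimulus applied at its EC90 after an EC20 pre-addition; B-score computed on integrated fluorescence ratio after choline addition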
PREPL confirm: human PREPL inhibition, confirmation; inhibition, % at 5.96 µM; shares compounds with PREPL inhibitor; AID 2803; recombinant PREPL, fluorescence polarization activity probe; 67% of 2,000 active
Numbers stand for hits; . = inactive; / = no result given. Unless noted, no stated cut-off is given here; in the data, active means inhibition above about 43%; inactive means the rest.

SMILES | AI-2 QS modul | PREPL inhibitor | CHT PAM | ALR H2O2 inh | CHT inh | PREPL confirm
CN1CCCC1CCNc1ccc2sc3ccccc3c(=O)c2c1 (stereo unspecified) | . | 51 | . | 98 | . | 48
O=C(Nc1ccccc1)C1CC(=O)N(Cc2ccccc2)C1 (stereo unspecified) | . | . | . | . | . | /
COc1ccc(O)c(/C=N/Nc2nc(Nc3ccccc3)nc(-n3nc(C)cc3C)n2)c1 | . | 44 | . | . | . | .
CCOC(=O)CN1C(=O)/C(=C/c2ccc(Cl)cc2)Oc2ccccc21 | . | . | . | . | . | /
O=C(O)CCn1c(-c2ccccc2)cc2ccccc21 | . | . | . | . | . | /
CCCCCCCCCCn1c2c(c(=N)c3c1CCC3)CCC2 | . | 44 | 16 | . | . | 44
CC(=O)CCC(=O)N1CCCC(CNC(=O)c2ccc(-c3ccccc3)cc2)C1 (stereo unspecified) | . | 43 | . | . | . | .
CNC(=S)N1N=C(c2ccc(Br)cc2)CC1c1ccc(N(C)C)cc1 (stereo unspecified) | . | 47.5 | . | / | . | 49.6
CCN(CC(=O)N1CCN(Cc2ccccc2)CC1)S(=O)(=O)c1ccc(C)cc1 | . | . | . | . | . | /
COc1ccc(CCN2C(=O)CSC2c2ccc(OC)c(OC)c2)cc1OC (stereo unspecified) | . | . | . | . | . | /
COc1cccc(CN2c3ccc(Br)cc3C(=O)CS2(=O)=O)c1 | / | . | / | . | / | /
Cc1ccc(-n2nc(C(=O)NN)c(C)c(C#N)c2=O)cc1Cl | . | 65.8 | . | . | . | .
CCOc1ccc(Nc2c3ccccc3nc3ccccc23)cc1 | . | 55.8 | . | / | . | 59.6
Cc1ccc(N2C(=O)N3[C@H](c4ccc(F)cc4)[C@@H]4C(=O)N(C5CCCCC5)C(=O)[C@@H]4[C@]3(Cc3ccccc3)C2=O)cc1 | . | . | . | . | . | /
CCN(CC(=O)NCc1cccs1)C(=O)c1cccc(S(=O)(=O)Nc2ccccc2Cl)c1 | . | . | . | / | . | /
Cc1ccc(C(=O)Nc2ccccc2)cc1S(=O)(=O)Nc1ccc(Cl)cn1 | . | . | . | . | . | /
CCC[C@@H](CN1CCC[C@H]1CN1C(N)=NC[C@@H]1Cc1ccccc1)N1C[C@@H]([C@H](C)CC)N(CCCC2CCCC2)C1=N | / | 54 | / | . | / | 52
COc1ccc(Nc2nnc(SC(C(=O)Nc3ccc(OC)c(Cl)c3)c3ccccc3)s2)cc1 (stereo unspecified) | . | 47 | . | . | . | .
CC[C@@H](C)[C@@H]1CN([C@@H](CN2CCC[C@H]2CN2C(N)=NC[C@H]2CC(C)C)C(C)C)C(=N)N1CCc1ccc(Cl)c(Cl)c1 | / | 47 | / | / | / | 48
C[C@@]12C(=O)Nc3cc(F)ccc3C(=O)N1[C@H]1c3ccccc3OC[C@@H]1[C@@H]2c1ccccc1 | / | . | . | . | . | /
COC(=O)C1=C(NC(=O)COc2ccc3ccccc3c2)CCS1 | . | 58.0 | . | . | . | .
COc1cc2c(C#N)c(N3CCN(c4ccccc4OC)CC3)nc(N)c2c(N)n1 | . | 48.9 | . | . | . | 45.5
COc1ccc2c(c1)CCc1cc(C(=O)N3CCN(c4ccc(N5CCOCC5)nn4)CC3)sc1-2 | . | 53 | . | . | . | 56
N#CNC(=Nc1cccc(F)c1)SCc1ccccc1F | . | . | . | . | . | /
COc1cc2c(C#N)c(N3CCN(C)CC3)nc(N)c2c(N)n1 | . | 45.4 | . | . | . | .
SMILES | AI-2 QS modul | PREPL inhibitor | CHT PAM | ALR H2O2 inh | CHT inh | PREPL confirm
C#CCOCCOCCOCCNc1nc(N2CCN(C(=O)[C@H](CCCCN)n3cc([C@@H](N)CC(C)C)nn3)CC2)nc(N2CCN(C(=O)[C@H](Cc3cc4ccccc4[nH]3)n3cc([C@@H](N)Cc4ccc(O)cc4)nn3)CC2)n1 | . | 49 | . | / | . | 52
CCOc1ccc(OCC)c(NC(=O)CN2CCN(c3cc(C)ccc3C)CC2)c1 | . | 50 | . | . | . | .
COc1cccc2[nH]c3c(N4CCCCC4)ncnc3c12 | . | . | . | . | . | /
Cc1ccc(C)c(N2CCN(C(=O)c3ccc(Cn4c(=S)[nH]c5ccc(N6CCOCC6)cc5c4=O)cc3)CC2)c1 | . | . | . | . | . | /
COc1cc(NC(=O)COC(=O)Cn2cnc3c2c(=O)n(C)c(=O)n3C)cc(OC)c1 | / | . | / | / | / | /
COc1ccc([N+](=O)[O-])cc1N(CC1CO1)S(=O)(=O)c1ccc(C)cc1 (stereo unspecified) | . | . | . | . | . | /
Cc1cccnc1NC(=O)CCc1c[nH]c2ccccc12 | . | 46 | . | . | . | .
O=C(c1ccccc1)c1coc2ccc(O)c(CN3CCOCC3)c12 | . | 43 | . | . | . | 44
CCCCCCn1c(CN2CCN(C(=O)c3ccco3)CC2)nc2c1c(=O)n(C)c(=O)n2C | . | . | . | / | . | /
